{"source": "PubChem BioAssay (Tox21)", "note": "Calls of active or inactive are those of the source. Calls follow the shape of the dose curve; as a rule, active = well fitted curve in the direction sought with a large enough effect in the repeat runs; inconclusive = weak or mixed curves; inactive = flat fitted curve, though single readings scatter. % is scaled to controls: 0 for no effect and ±100 for the full control effect."}
{"assay": "qHTS assay to test for compound auto fluorescence at 460 nm (blue) in HEK293 cells (AID 720678)", "settings": "blue autofluorescence 405/460 nm; series mostly up to 91.3 µM; fluorescence, % of triamterene: at the top concentration", "excerpt": "National Center for Advancing Translational Sciences [NCATS]\nNIH Chemical Genomics Center [NCGC]\nU.S. Environmental Protection Agency [EPA]\nNational Institutes of Environmental Health Sciences [NIEHS]\nNational Toxicology Program [NTP]\nU.S. Food and Drug Administration [FDA]\nCompound auto fluorescence often interferes with screening of the compound library against various biological targets and signaling pathways. Some of these compounds may have fluorophoric properties. Such properties may interfere with the assay outputs resulting in false positives and/or negatives. To decrease such complications and ensure the compound activities are relevant in terms of biological response, the Tox21 10K compound library was screened for auto fluorescence.\nFrom the fluorophores used as reporter signals in our screening assays, the auto fluorescence equivalencies of compounds against three fluorophores have been evaluated: Triamterene, Fluorescein and Rose Bengal sodium for blue, green and red fluorescence, respectively. The fluorescence intensities were measured using Excitation/Emission wavelengths at 405/460nm, 485/535nm and 540/590nm for blue, green and red labels, respectively. This assay includes the blue fluorescence data.\nTox21 Assay Protocol Summary:\n2,000 HEK293 cells in 5 uL of culture medium containing 10% dialyzed FBS per well were dispensed into black wall/clear bottom 1536-well plates using a Multidrop Combi Dispenser (Thermo Scientific). The assay plates were incubated for 4-5 hr at 37C to allow cell attachment to the well bottom, followed by the transfer of 23 nL compound or DMSO vehicle by a pintool work station (Kalypsys, San Diego, CA). After the assay plates were incubated overnight at 37C and 5% CO2, fluorescence intensities in the assay plates were measured by an Envision (PerkinElmer, Shelton, CT) plate reader using three labels for measuring blue, green and red fluorescence at […] 460, 535 and 590nm respectively."}
{"smiles": "C[C@]12CCC(=O)C(O)=C1CC[C@@H]1[C@@H]2CC[C@]2(C)C(=O)CC[C@@H]12", "outcome": "inactive"}
{"smiles": "Nc1ccc(-c2ccc(N)c(N)c2)cc1N", "outcome": "inactive"}
{"smiles": "Oc1cc(Cl)ccc1Oc1ccc(Cl)cc1Cl", "outcome": "inactive"}
{"smiles": "COP(=S)(OC)Oc1cc(Cl)c(Cl)cc1Cl", "outcome": "inactive"}
{"smiles": "CCOc1cc(Oc2ccc(C(F)(F)F)cc2Cl)ccc1[N+](=O)[O-]", "outcome": "inactive"}
{"smiles": "CCN(N=O)C(N)=O", "outcome": "inactive"}
{"smiles": "O=C(CCl)c1ccccc1", "outcome": "inactive"}
{"smiles": "C1=Cc2cccc3cccc1c23", "fluorescence, % of triamterene": "0.354% (inactive)"}
{"smiles": "O=[N+]([O-])c1ccc(O)c([N+](=O)[O-])c1", "outcome": "inactive"}
{"smiles": "Oc1ccc(-c2ccccc2)cc1", "outcome": "inactive"}
{"smiles": "CCc1cccc(CC)c1N(COC)C(=O)CCl", "outcome": "inactive"}
{"smiles": "CC(C)NC(C)C", "outcome": "inactive"}
{"smiles": "CC1(C)C(C=C(Cl)Cl)C1C(=O)OC(C#N)c1cccc(Oc2ccccc2)c1", "note": "(stereo not given)", "outcome": "inactive"}
{"smiles": "N#Cc1cc(Br)c(O)c(Br)c1", "outcome": "inactive"}
{"smiles": "CC(C)C(=O)OCC(C)(C)C(OC(=O)C(C)C)C(C)C", "note": "(stereo not given)", "outcome": "inactive"}
{"smiles": "CN(C)c1ccc(C(=O)c2ccc(N(C)C)cc2)cc1", "fluorescence, % of triamterene": "8.76% (inactive)"}
{"smiles": "CCCCC(CC)COC(=O)c1ccc(C(=O)OCC(CC)CCCC)c(C(=O)OCC(CC)CCCC)c1", "note": "(stereo not given)", "outcome": "inactive"}
{"smiles": "S=C1NCCN1", "outcome": "inactive"}
{"smiles": "COP(=O)(OC)OC", "outcome": "inactive"}
{"smiles": "N#CCCCl", "outcome": "inactive"}
{"smiles": "COc1ccc(C=O)cc1", "outcome": "inactive"}
{"smiles": "CC(O)CCO", "note": "(stereo not given)", "outcome": "inactive"}
{"smiles": "CCOC(=O)C(C)OC(=O)c1cc(Oc2ccc(C(F)(F)F)cc2Cl)ccc1[N+](=O)[O-]", "note": "(stereo not given)", "outcome": "inactive"}
{"smiles": "c1cc(OCC2CO2)ccc1Cc1ccc(OCC2CO2)cc1", "note": "(stereo not given)", "outcome": "inactive"}
{"smiles": "ClC1C(Cl)C(Cl)C(Cl)C(Cl)C1Cl", "note": "(stereo not given)", "outcome": "inactive"}
{"smiles": "CCCCN(CCCC)N=O", "outcome": "inactive"}
{"smiles": "CC(C)N(C(=O)SCC(Cl)=C(Cl)Cl)C(C)C", "outcome": "inactive"}
{"smiles": "c1ccc(NNc2ccccc2)cc1", "outcome": "inactive"}
{"smiles": "Cc1cc(C)cc(C)c1", "outcome": "inactive"}
{"smiles": "CC(C)Oc1cc(-n2nc(C(C)(C)C)oc2=O)c(Cl)cc1Cl", "outcome": "inactive"}
{"smiles": "Cc1cccc(N)c1N", "outcome": "inactive"}
{"smiles": "CCOCN(C(=O)CCl)c1c(C)cccc1CC", "outcome": "inactive"}
{"smiles": "O=S(=O)(Oc1ccc(Cl)cc1)c1ccc(Cl)cc1", "outcome": "inactive"}
{"smiles": "Oc1c(Cl)c(Cl)c(Cl)c(Cl)c1Cl", "outcome": "inactive"}
{"smiles": "NNC(N)=S", "outcome": "inactive"}
{"smiles": "Oc1cc(Cl)c(Cl)cc1Cl", "outcome": "inactive"}
{"smiles": "O=P(Oc1ccccc1)(Oc1ccccc1)Oc1ccccc1", "outcome": "inactive"}
{"smiles": "CCC(C)c1cc([N+](=O)[O-])cc([N+](=O)[O-])c1O", "note": "(stereo not given)", "outcome": "inactive"}
{"smiles": "CCN(CC)N=O", "outcome": "inactive"}
{"smiles": "CCC(C)(C)c1ccc(O)cc1", "outcome": "inactive"}
